We go through 25 compounds from ChEMBL document CHEMBL4296182, “CO-ADD screening of NIH NCI Diversity Set V”.

The term Inhibition denotes the drop in the measured response relative to a control, in per cent.

Structures are written as SMILES. For part of these data: Results with a measured potency or affinity are listed apart.

One assay has as its system Staphylococcus aureus. The assay can be described thus: Antibacterial activity against Staphylococcus aureus MRSA ATCC 43300 (CO-ADD:GP_020); MIC in CAMBH media using NBS plates, by Resazurin F(560/590). The class given is functional. The note with it: Concentration 20 uM, ASSAY_TEST Inhibition of Bacterial Growth, detection method Resazurin, Fluorescence (ex560/em590), MEDIA CAMHB, plate type 384well, CORNING #3640, time 18 hr. Background: The colour change of resazurin is a common sign of viable cells or microbes.

The test system of the next assay is Acinetobacter baumannii. The assay can be described thus: Antibacterial activity against Acinetobacter baumannii ATCC 19606 (CO-ADD:GN_034); MIC in CAMBH media using NBS plates, by Resazurin F(560/590). The class given is functional. The note with it: Concentration 20 uM, ASSAY_TEST Inhibition of Bacterial Growth, detection method Resazurin, Fluorescence (ex560/em590), MEDIA CAMHB, plate type 384well, CORNING #3640, time 18 hr.

Another assay has as its system Escherichia coli. The assay can be described thus: Antibacterial activity against Escherichia coli ATCC 25922 (CO-ADD:GN_001); MIC in CAMBH media using NBS plates, by Resazurin F(560/590). The note with it: Concentration 20 uM, ASSAY_TEST Inhibition of Bacterial Growth, detection method Resazurin, Fluorescence (ex560/em590), MEDIA CAMHB, plate type 384well, CORNING #3640, time 18 hr. The assay is classed as functional.

Another assay deals with Klebsiella pneumoniae. The note with it: Concentration 20 uM; ASSAY_TEST Inhibition of Bacterial Growth; detection method Absorption (OD600); MEDIA CAMHB; plate type 384well; NBS; CORNING #3640; time 18 hr.
The subject of the next assay is Candida albicans. Particulars: 20 µM.
The subject of a further assay is Cryptococcus neoformans. Particulars: Concentration 20 uM; ASSAY_TEST Inhibition of Fungal Growth; detection method Resazurin; Absorption (OD600-OD570); plate type 384well; NBS; CORNING #3640.

In the case of `Nc1ccc2c(c1Cl)C(=O)c1ccc(N)c(Cl)c1C2=O`, the Inhibition in the assay on Staphylococcus aureus was 3.14%; in the assay on Acinetobacter baumannii, -5.21%; in the assay on Escherichia coli it was 14.11%; in the assay with Klebsiella pneumoniae it was 8.12%; in the assay with Candida albicans it was -1.01%; in the assay on Cryptococcus neoformans, 17.48%.

For the compound `O=[N+]([O-])c1ccc2c3ccccc3[s+]([O-])c2c1` (stereo not given), the Inhibition was 5.76% with Staphylococcus aureus; 5.87% with Acinetobacter baumannii; 8.3% in the assay on Escherichia coli; 9.17% with Klebsiella pneumoniae; 6.79% in the assay with Candida albicans; -11.15% in the assay on Cryptococcus neoformans.

For `S=C(SCc1cc(Cl)cc2c1OCOC2)N1CCSCC1`, the Inhibition is 8.1% in the assay with Staphylococcus aureus; -7.54% with Acinetobacter baumannii; 10.68% in the assay with Escherichia coli; 22.79% in the assay with Klebsiella pneumoniae; 13.5% in the assay on Candida albicans; 0.8% in the assay with Cryptococcus neoformans.

Regarding `Nc1nc(=S)ss1`, the Inhibition in the assay with Staphylococcus aureus is 5.79%; with Acinetobacter baumannii it was -17.7%; in the assay on Escherichia coli, 2.29%; in the assay with Klebsiella pneumoniae, 13.54%; in the assay on Candida albicans, 3.85%; in the assay with Cryptococcus neoformans it was -5.25%.

For `C/C(=N\NC(N)=O)c1ccc(Cl)c(-n2cccc2)c1`, the Inhibition in the assay on Staphylococcus aureus was 16.93%; in the assay on Acinetobacter baumannii, -8.65%; in the assay on Escherichia coli, 6.19%; in the assay on Klebsiella pneumoniae, 13.36%; in the assay with Candida albicans it was 4.13%; in the assay with Cryptococcus neoformans, -10.07%.

For the compound `O=c1oc(-c2ccccc2)c(-c2ccccc2)c2ccccc12`, the Inhibition was 13.22% in the assay on Staphylococcus aureus; 4.08% in the assay on Acinetobacter baumannii; 7.81% in the assay with Escherichia coli; 4.41% in the assay on Klebsiella pneumoniae; 1.88% with Candida albicans; -4.28% in the assay with Cryptococcus neoformans.

Regarding `COc1ccc(/C(C#N)=C/c2cccnc2)cc1`, the Inhibition is 17.02% with Staphylococcus aureus; -13.68% with Acinetobacter baumannii; 11.08% with Escherichia coli; 6.19% in the assay with Klebsiella pneumoniae; 11.3% with Candida albicans; -16.52% with Cryptococcus neoformans.

Turning to `COc1cc2c(c3c1c(=O)c1cccc(F)c1n3C)C=CC(C)(C)O2`, the Inhibition was 18.94% in the assay with Staphylococcus aureus; 5.21% in the assay with Acinetobacter baumannii; 5.53% in the assay with Escherichia coli; 10.26% in the assay with Klebsiella pneumoniae; 1.02% with Candida albicans; -11.93% with Cryptococcus neoformans.

For `O=C(OCC(O)COC(=O)c1cccnc1)c1cccnc1`, the Inhibition was 6.08% in the assay with Staphylococcus aureus; 10.73% in the assay on Acinetobacter baumannii; 2.79% with Escherichia coli; 3.04% in the assay on Klebsiella pneumoniae; 1.84% with Candida albicans; -7.06% with Cryptococcus neoformans.

Take `CCC(CO)Nc1nc2ccc(Cl)cc2c2ccccc12` (stereo not given): the Inhibition with Staphylococcus aureus was 32.89%; with Acinetobacter baumannii, 5.43%; with Escherichia coli, 4.69%; in the assay with Klebsiella pneumoniae, 20.8%; with Candida albicans, 4.64%; with Cryptococcus neoformans it was -2%.

In the case of `OC1(Cc2ccccc2)CCNCC1`, the Inhibition in the assay on Staphylococcus aureus was 8.09%; with Acinetobacter baumannii, -10.57%; in the assay with Escherichia coli, 6.88%; in the assay with Klebsiella pneumoniae it was 12.17%; in the assay on Candida albicans, 7.54%; in the assay with Cryptococcus neoformans, -0.07%.

In the case of `CC1=NC(C)(C)CC2CCC(O)C12` (stereo not given), the Inhibition with Staphylococcus aureus is 15.01%; in the assay with Acinetobacter baumannii it was -5.87%; in the assay with Escherichia coli, 9.74%; in the assay on Klebsiella pneumoniae, 11.22%; in the assay on Candida albicans, 1.52%; in the assay on Cryptococcus neoformans, -2.24%.

For `Cc1ccn2c(C(C)O)nnc2c1` (stereo not given), the Inhibition is 16.33% with Staphylococcus aureus; -15.76% with Acinetobacter baumannii; 12.13% in the assay with Escherichia coli; 2.31% in the assay with Klebsiella pneumoniae; -1.79% in the assay with Candida albicans; -15.94% in the assay on Cryptococcus neoformans.

Turning to `C=C1CC2(OC1=O)c1ccccc1CCc1ccccc12`, the Inhibition is -2.53% with Staphylococcus aureus; -14.2% with Acinetobacter baumannii; 2.27% with Escherichia coli; 9.76% in the assay with Klebsiella pneumoniae; 10.3% in the assay with Candida albicans; -9.88% with Cryptococcus neoformans.

Take `CSc1cccc(NC(=O)OC2CCCCCCCCCCC2)c1`: the Inhibition with Staphylococcus aureus is 23.58%; in the assay with Acinetobacter baumannii it was 6.29%; with Escherichia coli, 14.03%; in the assay on Klebsiella pneumoniae, 20.05%; in the assay on Candida albicans, 2.81%; with Cryptococcus neoformans it was -2.07%.

`Nc1ccc(C(=O)c2cccs2)cn1`: the Inhibition in the assay with Staphylococcus aureus is 33.76%; in the assay with Acinetobacter baumannii, 0%; in the assay on Escherichia coli, 26.4%; in the assay with Klebsiella pneumoniae, 9.25%; in the assay with Candida albicans it was 8.82%; in the assay with Cryptococcus neoformans, -0.14%.

For `O=C1c2ccccc2C(=O)c2c(Nc3ccc(CCO)cc3)ccc(O)c21`, the Inhibition with Staphylococcus aureus is 19.9%; in the assay with Acinetobacter baumannii, 1.68%; with Escherichia coli, 9.39%; in the assay with Klebsiella pneumoniae, 4.66%; in the assay with Candida albicans, -0.52%; in the assay on Cryptococcus neoformans it was -4.75%.

Turning to `Cc1ccc(Cl)cc1NC(=O)N(C)CCO`, the Inhibition with Staphylococcus aureus is -6.32%; with Acinetobacter baumannii, 12.85%; in the assay with Escherichia coli it was -9.79%; with Klebsiella pneumoniae, 13.54%; in the assay with Candida albicans, 6.98%; in the assay on Cryptococcus neoformans, -5.5%.

For the compound `C#C[C@]1(O)CC[C@H]2[C@@H]3CCC4=Cc5oncc5C[C@]4(C)[C@H]3CC[C@@]21C` [DANAZOL], the Inhibition in the assay with Staphylococcus aureus is -10.91%; in the assay with Acinetobacter baumannii, 2.93%; in the assay on Escherichia coli it was 12.68%; with Klebsiella pneumoniae it was 6.03%; in the assay with Candida albicans, 0.72%; in the assay with Cryptococcus neoformans, -10.04%.

Turning to `COc1ccc2c(c1)CCN1C2CCN2C(=O)CCC21` (stereo not given), the Inhibition in the assay with Staphylococcus aureus is -11.91%; with Acinetobacter baumannii, -4.71%; with Escherichia coli, -9.16%; in the assay on Klebsiella pneumoniae it was 7.62%; with Candida albicans, 3.14%; in the assay with Cryptococcus neoformans it was -4.03%.

`NC(S)=Nc1cccc(Cl)c1`: the Inhibition in the assay with Staphylococcus aureus was 9.52%; in the assay with Acinetobacter baumannii it was -8.51%; in the assay with Escherichia coli, 1.81%; in the assay on Klebsiella pneumoniae it was 0.23%; in the assay with Candida albicans it was 2.81%; in the assay on Cryptococcus neoformans, -2.86%.

For the compound `C=CCOCCN(CC)CC`, the Inhibition with Staphylococcus aureus was -2.28%; with Acinetobacter baumannii, -4.48%; in the assay with Escherichia coli, -9.5%; with Klebsiella pneumoniae it was 7.56%; in the assay on Candida albicans it was 2.62%; with Cryptococcus neoformans, 15.03%.

In the case of `O=C(O)C(Cc1ccccc1N(CCO)CCO)N1C(=O)c2ccccc2C1=O` (stereo not given), the Inhibition is 11.82% in the assay on Staphylococcus aureus; 6.12% in the assay with Acinetobacter baumannii; 3.59% in the assay with Escherichia coli; 11.57% in the assay with Klebsiella pneumoniae; 0.11% in the assay with Candida albicans; -6.78% with Cryptococcus neoformans.

For `COc1cc(CCC(=O)O)on1`, the Inhibition with Staphylococcus aureus is 9.35%; with Acinetobacter baumannii it was -6.5%; with Escherichia coli, 10.23%; in the assay with Klebsiella pneumoniae, 8.1%; in the assay on Candida albicans it was -0.47%; in the assay with Cryptococcus neoformans it was -11.79%.

For `Nc1cc(N)nc(CS)n1`, the Inhibition with Staphylococcus aureus is 9.52%; with Acinetobacter baumannii it was -5.46%; in the assay on Escherichia coli it was 6.53%; in the assay with Klebsiella pneumoniae it was 20.9%; with Candida albicans, -2.73%; in the assay with Cryptococcus neoformans, -6.05%.
